In all, about 69,000 compounds went through this assay and about 8,600 (12%) showed an effect of 50% or more. Shown is part of a subset that was picked to be rich in strong results.
What follows are compounds tested on Plasmodium berghei (assay: Screen against P. berghei liver stage (PbLuc), transformed with Luciferase, at 10uM). Details: tested at 10 uM.
Assay type: functional, HepG2
`Cc1cc(CN2CCN(C(=O)NCc3ccc(C)s3)CC2)on1` gave an INHIBITION of -24.2%. `CCOc1ccc(NC(=O)N(CCN(C)C)C(C)c2ccncc2)cc1` (configuration not stated) showed an INHIBITION of 14.3%. For `CN(C)C(=O)[C@H]1C[C@@H]2CCN(C3CCOCC3)C[C@@H]2O1`, the INHIBITION was -0.371%. Compound `CCC(O)(CNCc1ncc[nH]1)c1ccc(Br)cc1` (configuration not stated) has an INHIBITION of 15.5%. `Cn1cccc1C(=O)N1CCC2(CC1)CC(N1CCOCC1)C2` showed an INHIBITION of -23.3%. Work on `Cc1[nH]c2ccccc2c1-c1ccnc(NC[C@H](O)CO)n1` yielded an INHIBITION of 27.8%. For `Cc1cnc(-n2cnnc2)c(-c2cccc3c2CCNC3)c1`, the INHIBITION was 53.3%. For `CC(C)CN1C[C@@H]2C[C@H](C(=O)NC3CCC3)[C@H](C1)O2`, the INHIBITION was 31.5%. With `Cc1cc(C)n(CC2CN(CCOc3cccc(C#N)c3)CCO2)n1` (configuration not stated) the INHIBITION was 20.6%. `CC(C)c1nn(C)c(N(C)C)c1CNCc1ccc2c(c1)OCO2` was tested, and the INHIBITION was 3.75%. For `CC(C)NC(=O)N1CC(=O)c2sc(NC3CCCCC3)nc2C1`, the INHIBITION was -16.7%. Work on `CCOCCN1CCC(c2cnccn2)CC1` yielded an INHIBITION of 32.7%. `CCn1nc(C)cc1C(=O)OCC1CC(=O)N(Cc2ccccc2)C1` (configuration not stated) gave an INHIBITION of 10.1%. For `Cc1cc(=O)n(CC(=O)Nc2ccc(Cl)cc2)nc1C`, the INHIBITION was 25%. Compound `CC(=O)N1CCC(n2nccc2-c2cnc(N(C)CCO)nc2)CC1` has an INHIBITION of 11.5%. `CCCN(CCC)C(=O)c1cnn(C)c1C` was tested, and the INHIBITION was 51.3%. `CC(=O)N1C[C@H](c2cc(O)nc(C)n2)[C@@H](c2ccccc2F)C1` gave an INHIBITION of 12.45%. `COc1ccc(-c2nnc(C(C)N3CCOC(C)(C)C3)o2)cc1` (configuration not stated) gave an INHIBITION of 21.6%. `CCNC(=O)c1ccc(CNCc2c(C)nn(C)c2N(C)C)cc1` showed an INHIBITION of 58.8%. With `COc1ccc(C2=CCN(C(=O)CN(C)Cc3ccoc3)CC2)cc1` the INHIBITION was 53.5%. In the case of `Cn1ccnc1CN1C[C@@H]2OCCN(c3ncccn3)[C@@H]2C1`, the INHIBITION is reported as 28.7%. `Cc1ccsc1C(=O)NC1CCN(c2cnn(C)c2)C1=O` (configuration not stated) showed an INHIBITION of 65.5%. In the case of `Cc1cc(C)n(CCCNC(=O)NCc2c(C)cc(C)[nH]c2=O)n1`, the INHIBITION is reported as 38.9%. `CSCC(=O)N(C)Cc1ccc(N(C)C)cc1` gave an INHIBITION of 47.4%. `Cc1cc(N2C[C@H](NC(=O)C3(C#N)CCOCC3)[C@@H](C(C)C)C2)ccn1` gave an INHIBITION of 30.7%. `N#Cc1cccc(CN2Cc3nccn3CC(COCC3CC3)C2)c1` (configuration not stated) was tested, and the INHIBITION was -102%. `O=C(NCC1CCOC1)Nc1ccc(Oc2cccc(F)c2)nc1` (configuration not stated) was tested, and the INHIBITION was -8.15%. In the case of `Cc1nsc(N2CCN(CC(=O)NCc3cccnc3)CC2)n1`, the INHIBITION is reported as -101%. For `CCCOc1cc(C)ccc1NC(=O)N(C)C`, the INHIBITION was 24.2%. With `OCc1cccc(CNCc2cccc3c2OCCO3)c1` the INHIBITION was -33.4%. Compound `Cc1ccc(C(=O)N2CCC(Oc3c(C)cccc3C)CC2)c(=O)[nH]1` has an INHIBITION of -1.25%. `CCC(=O)N(CC)C(c1cccnc1)c1ccc2c(c1)CCO2` (configuration not stated) showed an INHIBITION of 37.9%. `O=C(NC1CC1)[C@H]1C[C@H]2OCC[C@H]2N(Cc2ccc(F)cc2)C1` was tested, and the INHIBITION was -15.3%. `CC(C)NC(=O)N1CCN(CC2CC2)CC2(CC(=O)N(C)C2)C1` (configuration not stated) was tested, and the INHIBITION was 79.5%. `CC(C)N1CCCC(C(=O)N2CCN(c3cccc(C(=O)O)c3)CC2)C1` (configuration not stated) was tested, and the INHIBITION was 21.2%. `CC(C)(C)C(=O)N1CCCC(c2ncncc2-c2ccncc2)C1` (configuration not stated) showed an INHIBITION of 49.6%. `CC(O)CN1CCN(C(=O)c2cc3ccccc3n2C)CC1` (configuration not stated) was tested, and the INHIBITION was 66.8%. In the case of `O=C(c1csc2nc(-c3ccc(Cl)cc3)cn12)N1CCCC(CO)C1` (configuration not stated), the INHIBITION is reported as -16.6%. `Cc1cc(-c2cnc(C3CC3)nc2CN(C)C(=O)c2ccccn2)on1` was tested, and the INHIBITION was -25%. `CSCCC(=O)N1CCN(CC(C)(C)O)CC1` showed an INHIBITION of -94.3%. For `O=C1COC2(CCN(Cc3ccco3)CC2)CN1`, the INHIBITION was 27.6%. In the case of `CN(CC(=O)Nc1ccc(Br)cn1)C(=O)C(C)(C)C`, the INHIBITION is reported as -17.6%. For `O=C1CCCN1Cc1ncn2c1CN(C(=O)Cc1cccs1)CCC2`, the INHIBITION was 32.2%. With `Cc1cccc(C)c1-n1nnnc1C1(NCc2ccco2)CCCC1` the INHIBITION was 45.4%. `CC(C)CCC(C)NC(=O)c1ccc(OCC(N)=O)cc1` (configuration not stated) gave an INHIBITION of -36.5%. In the case of `Cc1cnc(N)c(C(=O)C2CCN(C(=O)c3cnc(C)cn3)CC2)c1`, the INHIBITION is reported as -20.2%. `CCCN1CCN(S(=O)(=O)c2ccccc2OC)[C@H]2CS(=O)(=O)C[C@H]21` was tested, and the INHIBITION was 65.7%. For `Cc1cc2nc(C(C)C)cc(N3CCC(Oc4ncccn4)CC3)n2n1`, the INHIBITION was -17.1%. With `c1cc2c(cc1CSCc1noc(C3CC3)n1)OCCO2` the INHIBITION was 74.3%. `Cc1cc(C(=O)N2CCCC3(C=Cc4ccccc4O3)CC2)cc(=O)[nH]1` (configuration not stated) was tested, and the INHIBITION was -155%. For `NCC1(c2cccc(Br)c2)CCOCC1`, the INHIBITION was -51.5%. Compound `O=C(NCCNc1cnccn1)N1CCN(Cc2cccnc2)CC1` has an INHIBITION of 65.5%. `CC(=O)N1CCN(C(=O)NC(C)C)CC2(CNC(=O)C2)C1` (configuration not stated) gave an INHIBITION of -2.17%. `Cn1cc(CN2CCCC(CCc3c(F)cccc3F)C2)cn1` (configuration not stated) showed an INHIBITION of 30.5%. `CN(C)Cc1ccc(N2CCN(CCOCC(F)(F)F)CC2)nc1` gave an INHIBITION of 33.4%. Work on `c1cc(CNc2ncc(-c3cnccn3)c(C3CC3)n2)ccn1` yielded an INHIBITION of 75.9%. `COCC1(C(=O)N[C@H]2CN(c3noc(C)n3)C[C@@H]2C2CC2)CCC1` was tested, and the INHIBITION was 2.79%. Work on `Cc1nc(C2CCN(C(=O)c3cc(C4CC4)[nH]n3)CC2)no1` yielded an INHIBITION of 11.9%. Compound `CCN(CC1CCOC1)C(=O)Nc1ccc(OCC(F)(F)F)nc1` (configuration not stated) has an INHIBITION of -1.885%. `Cc1noc(C(C)C)c1C(=O)NCCN1CCOCC1` showed an INHIBITION of -31.8%. Work on `CC(NCCCN1CCCC1=O)c1cc(Br)ccc1O` (configuration not stated) yielded an INHIBITION of -1.3%. `NC(=O)CN(Cc1ccc(Br)cc1)C(=O)c1cnccn1` was tested, and the INHIBITION was 4.22%. Compound `CCCC(=O)N1CCc2nc3cc(OC)c(OC)cc3c(=O)n2CC1` has an INHIBITION of 44.1%. `O=C(CNC1CCc2ncnn2C1)NCCc1cccs1` (configuration not stated) was tested, and the INHIBITION was 12.3%. `COc1ncccc1CNC(=O)c1c(C)oc(C)c1C` gave an INHIBITION of 5.1%. `Cc1ccc(N2CCC(Nc3ccc4nnc(C)n4n3)CC2)nc1` gave an INHIBITION of 58.7%. `O=C(CCN1CCN(c2ccc3nncn3n2)CC1)N1CCCCC1` showed an INHIBITION of -19.9%. For `Cc1cc(NCC(C)C)ccc1C(=O)N(C)C`, the INHIBITION was 21.5%. `CNS(=O)(=O)c1cccc(C(C)NCc2ccc(F)cc2F)c1` (configuration not stated) gave an INHIBITION of 65.4%. Compound `CCOCC(O)CN1CCN(C(=O)c2ccc(C)nc2)CC1` (configuration not stated) has an INHIBITION of 24.2%. With `Cc1ccc(S(=O)(=O)N2CCC(Oc3cccnn3)CC2)c(C)c1` the INHIBITION was 49.7%. In the case of `Cc1cc(Nc2cnccn2)cc(C2CCCN2)n1` (configuration not stated), the INHIBITION is reported as 21.7%. Compound `Cc1noc(C)c1CN1C[C@@H]2COC[C@H](C(=O)N3CCCO3)[C@@H]2C1` has an INHIBITION of 62.5%. With `CNC(=O)C(C)(C)N1CCC[C@H]1C(=O)NCCN1CCCC1` the INHIBITION was -84.9%. Work on `CC(Cc1cn(CCc2nc(N)cc(O)n2)nn1)c1ccccc1` (configuration not stated) yielded an INHIBITION of 24.9%. Work on `O=C1CCCN1C1CCCN(CCn2cc(Cl)cn2)C1` (configuration not stated) yielded an INHIBITION of -63.5%. Compound `NC(=O)CN1CCC(Nc2ccnc3ccc(Cl)cc23)CC1` has an INHIBITION of 15.1%. `Cc1nc(C)c2c(n1)CCN(C(=O)CC1CC1)CC2` showed an INHIBITION of 19.9%. `CCc1nc2ccccc2n1C(CC)C(=O)N(C)Cc1nc(C)c[nH]1` (configuration not stated) was tested, and the INHIBITION was 12.9%. Work on `Cc1nc(N2CCN(C(=O)c3ccco3)CC2)c2c(n1)c(C)nn2C` yielded an INHIBITION of 7.66%. For `CC(NC(=O)N1CCN(c2ccccc2O)CC1)c1nncn1C` (configuration not stated), the INHIBITION was -1.14%. `CCN(CC)CCNC(=O)c1ccc(-n2ccc3ccccc32)s1` was tested, and the INHIBITION was 75.1%. `CNC(=O)C1CN(C(C)C)CCN1c1ncccn1` (configuration not stated) gave an INHIBITION of 47.1%. Compound `Cn1ccc(N2CCCC(NC(=O)c3ccc(Cl)o3)C2=O)n1` (configuration not stated) has an INHIBITION of -34.8%. With `COc1ccc(CCNC(=O)C(C)Nc2cccc(C)c2C)cc1` (configuration not stated) the INHIBITION was 20.9%. `Cn1cnnc1C1CCCN(C(=O)c2cc(Cl)cc(Cl)c2)C1` (configuration not stated) gave an INHIBITION of 11.6%. `Cn1ccnc1CN1CCCC2(CCN(CC3CCCO3)CC2)C1` (configuration not stated) gave an INHIBITION of 38.1%. For `Cc1nn(C)c(C)c1C1CCCN1CC(=O)NCc1ccccn1` (configuration not stated), the INHIBITION was 26.5%. Compound `Cc1cc(C(=O)N2CCCN(Cc3cnn(C(C)C)c3)CC2)no1` has an INHIBITION of 39.3%. With `N#Cc1cnc(N2Cc3cnn(Cc4ccc(F)cc4)c3C2)nc1N` the INHIBITION was 61.2%. `CCN(CCC1CCN(C(=O)NCc2nncn2CC)CC1)CC1CC1` was tested, and the INHIBITION was -38.2%. `CCCc1nc(CN2CCCC2c2cnn(C)c2)cs1` (configuration not stated) showed an INHIBITION of -32%. `NC(=O)CN1CCc2c(Br)ccc(F)c2C1` was tested, and the INHIBITION was -15%. In the case of `Cc1ccc(-c2nc(CN(C)C3CCS(=O)(=O)C3)cs2)o1` (configuration not stated), the INHIBITION is reported as 57.7%. `CCc1nccn1C1CCCN(C(=O)c2cnn3ccc(C)nc23)C1` (configuration not stated) showed an INHIBITION of 24.6%. For `O=C1CC[C@H]2[C@H](CCN2c2ccccn2)N1CC1CCOCC1`, the INHIBITION was 12.7%. In the case of `CC(C)(CO)Nc1c(NCc2ccccc2)c(=O)c1=O`, the INHIBITION is reported as 17.7%. With `CCC(=O)NCC(=O)Nc1c(C)cnn1Cc1cc(F)ccc1F` the INHIBITION was 44.2%. `Cc1occc1C(=O)N1CCc2c(CNc3ncccn3)cncc2C1` gave an INHIBITION of 4.27%. Work on `COCCn1nc(C(=O)N2CCN(C)CC2C)ccc1=O` (configuration not stated) yielded an INHIBITION of 58.7%. With `CN(CCc1noc(C2CC2)n1)C(=O)CN1C(=O)COc2ccccc21` the INHIBITION was -37.9%. `CC(=O)N1CCCN(C(=O)NCc2cccnc2OC(C)C)CC1` was tested, and the INHIBITION was -40.2%.

Reference: ChEMBL document CHEMBL4513216, “Probing the Open Global Health Chemical Diversity Library for Multistage-Active Starting Points for Next-Generation Antimalarials” (ACS Infect Dis, 2020)
